In PubChem BioAssay:

Test: small-molecule binders of probe aInhba, primary screen, biochemical, small-molecule microarray, 635/667 nm fluorescence (AID 1148);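 also: score merges 667nm spot fluorescence with signal-to-noise for antibody binding to printed compounds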
Conditions: higher = more signal

Point of comparison: `CN(C)CCCC[C@@H]1NC(=O)[C@H]2C[C@@H](C(=O)NCCCCCN)[C@@H](c3cccc(OCCO)c3)N2C1=O`, composite z-score 0.495. Against it:
- COC(=O)[C@@]1(Cc2ccc(OC)cc2)[C@H]2c3cc(C(=O)N4CCCC4)n(Cc4nc5ccccc5[nH]4)c3C[C@H]2CN1C(=O)c1ccccc1 — higher, 0.802
- COc1ccc(NC(=O)O[C@H]2[C@H](OC(=O)c3cc4ccccc4[nH]3)[C@@H](OC(=O)c3cc4ccccc4[nH]3)[C@@H](OC)O[C@@H]2CO)cc1 — lower, -0.0044
- C=C(CCCC)C(=O)CC[C@@H](OC(C)=O)c1ccc(CO)o1 — lower, -0.154
- O=C1[C@H]2C=C(I)[C@H](C[C@@H]2OCCCCO)[C@@]12CO2 — lower, -0.025
- COCCCNC(=O)[C@@]1(Cc2ccccc2)N=C(c2ccc(OCCCO)cc2)O[C@H]1c1ccccc1CN=[N+]=[N-] — lower, 0.389
- CN(C)CCCCCCNC(=O)[C@@H]1C[C@@H]2C(=O)N3CCC[C@H]3C(=O)N2[C@@H]1c1ccc(O)cc1 — lower, 0.138
- COc1ccc([C@H]2C[C@H]3C(Br)=C[C@@]2(CO)C(=O)[C@]32CO2)cc1 — lower, -0.0245
- C=CCNC(=O)[C@@H]1[C@H]2C(=O)O[C@H](c3ccccc3)[C@H](c3ccccc3)N2[C@H](c2ccc(OCCO)cc2)[C@@]12C(=O)N(C(=O)OCCOC)c1ccc(C#CCNC(N)=O)cc12 — lower, 0.115
- CS(=O)(=O)CCOC(=O)C1=CC(CCCO)=CC(c2ccc(CN3CCCC3)cc2)N(Cc2cccc(OC(F)(F)F)c2)C=C1C(=O)OCCS(C)(=O)=O (stereo unspecified) — lower, 0.259
- COCCOC(=O)N1C(=O)[C@@]2(c3cc(C#CC4(O)CCCCCC4)ccc31)[C@H](C(=O)Nc1nc3ccccc3s1)[C@H]1C(=O)O[C@H](c3ccccc3)[C@H](c3ccccc3)N1[C@@H]2c1ccc(OCCO)cc1 — lower, 0.366
- [N-]=[N+]=Nc1ccccc1C[C@]1(C(=O)NCC(O)CO)N=C(c2ccc(OCCCO)cc2)O[C@H]1c1ccccc1 (stereo partly specified) — lower, 0.0134
- [N-]=[N+]=NCc1ccccc1C[C@@]1(C(=O)NCC(O)CO)N=C(c2ccc(OCCCO)cc2)O[C@@H]1c1ccccc1 (stereo partly specified) — lower, 0.0377
- C=CCN1C(=O)[C@]2(O[C@H](CCO)[C@@H]([Si](C)(C)c3ccc(OC)cc3)[C@@H]2C)c2cc(N(C=O)c3ccccc3)ccc21 — lower, -0.082
- Cc1ccc(S(=O)(=O)N2C[C@@H](C(=O)O)[C@H](Sc3ccccc3)C[C@H]2c2ccccc2)cc1 — lower, 0.0403
- COC(=O)[C@]1(Cc2ccccc2)N=C(c2ccc(OCCCO)cc2)O[C@@H]1c1ccccc1N=[N+]=[N-] — lower, -0.0221
- C=CC[C@]1(C(N)=O)N=C(c2ccc(OCCCO)cc2)O[C@H]1c1ccccc1 — lower, -0.168
- [N-]=[N+]=Nc1ccccc1[C@H]1OC(c2ccc(OCCCO)cc2)=N[C@@]1(Cc1ccccc1)C(=O)N1CCOCC1 — higher, 0.554
- O=C1NC(=O)C2C1C=CC(C(O)c1ccc(-c3ccccc3)s1)N2Nc1ccc(Cl)cc1Cl (stereo unspecified) — lower, 0.0569
- NCCCCCNC(=O)[C@H]1C[C@H]2C(=O)N3CCC[C@H]3C(=O)N2[C@H]1c1ccc(O)cc1 — lower, 0.336
- CC(=O)n1cc(C(O)C2C=CC3C(=O)NC(=O)C3N2Nc2ccccn2)c2ccccc21 (stereo unspecified) — lower, 0.23
- CO[C@H]1O[C@H](CO)[C@@H](OC(=O)Nc2cccc(F)c2)[C@H](OC(=O)Nc2ccccc2)[C@H]1OC(=O)Nc1ccccc1 — lower, 0.226
- CO[C@H]1O[C@H](CO)[C@@H](OC(=O)Nc2ccccc2-c2ccccc2)[C@H](OC(=O)Nc2ccccc2-c2ccccc2)[C@@H]1OC(=O)Nc1ccccc1-c1ccccc1 — lower, 0.173
- O=C(NCc1ccccc1)[C@@H]1c2ccccc2C(=O)N(C2Cc3ccccc3C2)[C@H]1c1ccc(CO)cc1 — lower, 0.196
- O=C1C2C=CC(C(O)c3ccc(-c4ccccc4)s3)N(Nc3ccccc3)C2C(=O)N1c1ccccc1 (stereo unspecified) — lower, 0.0183
- Cc1c(NC(=O)/C(C#N)=C/c2cccc([N+](=O)[O-])c2)c(=O)n(-c2ccccc2)n1C — lower, -0.0774
- O=C1C2C=CC(C(O)c3c(F)cccc3Cl)N(Nc3ccccc3F)C2C(=O)N1c1ccccc1 (stereo unspecified) — lower, 0.143
- NCCCCCCNC(=O)[C@H]1C[C@H]2C(=O)N[C@@H](Cc3ccccc3)C(=O)N2[C@H]1c1cccc(OCCO)c1 — lower, -0.128
- O=C(NCCN1CCOCC1)[C@@H]1c2ccccc2C(=O)N(Cc2cc(C(F)(F)F)cc(C(F)(F)F)c2)[C@H]1c1ccc(CO)cc1 — lower, 0.0154
- COc1ccc([Si](C)(C)[C@@H]2[C@@H](CC(=O)N3Cc4ccccc4C[C@H]3CO)O[C@]3(C(=O)N(Cc4cccc(N5CCC5=O)c4)c4ccccc43)[C@H]2C)cc1 — lower, -0.0463
- CN1C(=O)C2C=CC(C(O)c3c(F)cccc3Cl)N(NC(=O)OC(C)(C)C)C2C1=O (stereo unspecified) — lower, 0.181
- O=C1OCCC/C=C\[C@H]2OC34C=CCN(c5ccc6ccccc6c5)C(=O)[C@H]3N(CCCCCO)C(=O)[C@@H]4C12 (stereo partly specified) — lower, -0.209
- COc1ccc([Si](C)(C)[C@H]2[C@H](CC(=O)N3CCC[C@H]3CO)O[C@@]3(C(=O)N(Cc4cccc(N5CCOC5=O)c4)c4ccccc43)[C@@H]2C)cc1 — lower, -0.0468
- COCC(=C=CC[C@H](O)c1cccc(OCCO)c1)CCO — lower, -0.12
- C=CCC(OC(C)=O)[C@@H]1[C@@H](N(Cc2ccc(-c3cccc(C(F)(F)F)c3)o2)C(=O)c2cccc3ccccc23)c2cc(OCCCO)ccc2N1C(=O)Cc1ccc2ccccc2c1 (stereo partly specified) — lower, 0.374
- COCCOC(=O)N1C(=O)[C@@]2(c3ccccc31)[C@H](C(=O)N1CCCCCCC1)[C@H]1C(=O)O[C@H](c3ccccc3)[C@H](c3ccccc3)N1[C@@H]2c1ccc(OCCO)cc1 — higher, 2.4
